This note sets out measurements from ChEMBL document CHEMBL4513216, “Probing the Open Global Health Chemical Diversity Library for Multistage-Active Starting Points for Next-Generation Antimalarials” (ACS Infect Dis, 2020).

Molecules are shown by their SMILES. Hit rate of the full screen: of about 69,000 compounds, about 8,600 (12%) showed an effect of 50% or more. Many of the other results were omitted from the sample, so strong results are more common in it than they were.

The subject of the assay is Plasmodium berghei. The assay is described as follows: Screen against P. berghei liver stage (PbLuc), transformed with Luciferase, at 10uM. The assay is classed as functional, HepG2. The settings on record: tested at 10 uM.
In the case of `Cc1cnc(N2CCCOC(CN3CCCCC3)C2)nc1` (configuration not stated), the INHIBITION is given as 34.1%.
Then `c1cc(CN2CCc3ncnc(C4CCOC4)c3CC2)ccn1` (configuration not stated), with 29.8%.
Then `Cn1cc(CC2CCN(C(=O)NCc3cccc(C(N)=O)c3)C2)cn1` (configuration not stated), with -51.705%.
Take `CC(C)N1CCC(c2ccnc3c(C(=O)N4CCOCC4)ncn23)CC1`: the INHIBITION is recorded as 12.7%.
Then `Cn1ncnc1-c1ccnc(NCc2ccncc2)n1`, with 14.5%.
Then `CCN(Cc1ccncc1)C1CCCN(Cc2ccc(F)cc2OC)C1` (configuration not stated), with 25.5%; and `Cc1cc(-c2cnc(NC3CCCC3)nc2-c2ccoc2)on1`, with 41.2%; and `Cc1ccc(CN2CCC3(CC2)CC(c2cccnc2)CO3)s1` (configuration not stated), with 50.1%.
Then `COc1ncccc1CNC(=O)c1cnccn1`, with -12%.
With `CC(NCCCN1CCCC1=O)c1cc(Br)ccc1O` (configuration not stated), the INHIBITION stood at -1.3%.
For the compound `Cn1ccc2c(C(=O)NCCCN3CCCC3)cccc21`, the INHIBITION was determined as 55.9%.
As for `Cc1c2nnn(CC(=O)N(C)C)c(=O)c2nn1C`, the INHIBITION turned out to be 69.4%.
With `O=C(CCc1cc2n(n1)CCN(Cc1ccncc1)C2)N1CCCC1`, the INHIBITION is 33.5%.
For `CN(C)CCN(CC1CCCO1)C(=O)Cc1cn2ccccc2n1` (configuration not stated), the INHIBITION is reported as 28.7%.
Then `CCC(C(=O)NCCc1nc(C)cc(C(F)(F)F)n1)n1cccn1` (configuration not stated), with 57%; and `CN(Cc1ccco1)C[C@H]1OC[C@@H]2CCN(Cc3ccccn3)C[C@@H]21`, with -14.7%.
With `CC(C)c1nn(C)c(N(C)C)c1CNC(C)c1ccccc1F` (configuration not stated), the INHIBITION was 15.5%.
Then `N#Cc1cccc(NC(=O)N2CCC3(CCC(=O)N(C4CC4)C3)CC2)c1`, with 19.5%; and `CCNC(=O)N(C)C1CCN(Cc2ncc(C)c(OC)c2C)CC1`, with 82.6%.
Then `Cc1ccc(CN(CCN(C)C)Cc2c(C)nc3sccn23)o1`, with 27.675%; and `CCc1ncnc2c1CCN(Cc1cccs1)CC2`, with 13.7%.
Then `Cc1ccc(C(=O)NCCC2CCN(C)CC2)cc1N(C)S(C)(=O)=O`, with 42.1%.
Consider `Cc1ccc(CN2CCC3(CCC(=O)N3CC(=O)N(C)C)CC2)s1`, for which the INHIBITION came out at -29.5%.
Consider `CN(C)c1ncc(NS(=O)(=O)c2ccc(OC(F)(F)F)cc2)cn1`, for which the INHIBITION was determined as 51.6%.
On to `COc1ccc(C(C)NC(=O)N2CCNC(=O)CC2)cc1F` (configuration not stated), for which the INHIBITION is on record as 74.8%.
Then `Cc1nc(C)n(CC2CN(c3nnc(C)c(C)c3C#N)CCO2)n1` (configuration not stated), with -27.3%; and `O=C(NCCO)c1sc2ncccc2c1C1CNCCO1` (configuration not stated), with 9.98%; and `Cc1cccc(S(=O)(=O)N2C[C@@H]3C[C@H](C(=O)NCC(C)C)[C@H](C2)O3)c1`, with 45.2%.
Then `O=C(c1ccsc1)N1CCC2(CCN(Cc3ccccn3)C2=O)C1` (configuration not stated), with -5.08%; and `COCC[C@]1(O)CCN(C2CCN(C(=O)C3CCC3)CC2)C[C@H]1C`, with 36.4%; and `CN(C)c1cc(CNc2ccc(S(=O)(=O)C(C)(C)C)nc2)ccn1`, with -1.35%.
Then `Cn1cnc2c1C(COCC1CC1)CN(c1ncccn1)C2` (configuration not stated), with -32%; and `Cc1cccc(CN2CCN(c3ncnc4[nH]cnc34)CC2CCO)n1` (configuration not stated), with 47.2%.
`CC(=O)c1cccc(OCCCC(=O)N(C)Cc2cccc(O)c2)c1`: the INHIBITION is on record as 23.5%.
Then `COc1cc(C)c(C2CC(=O)NCc3nc4sccn4c32)cc1C` (configuration not stated), with -9.18%; and `CC(C)C(N)CNS(=O)(=O)Cc1cccc2cccnc12` (configuration not stated), with 24.2%; and `O=C(c1cc(-n2cccn2)ccn1)N1CCOc2ncccc21`, with 30.5%.
Then `Cc1occc1C(=O)Nc1ccnc(OC2CCOC2)c1` (configuration not stated), with 7.84%; and `CC1COCCN1Cc1nc(Cc2ccccc2)no1` (configuration not stated), with 54.4%.
As to `O=C(CN(CC1CCC1)CC(F)(F)F)N1CCOCC1`, the INHIBITION is 22.6%.
Then `CCC(C)Oc1ccc(CNCCNC(C)=O)cc1Cl` (configuration not stated), with 60.2%.
Then `Cc1nc(CN(C)C2CCN(Cc3nc(C4CC4)no3)C2)no1` (configuration not stated), with 40.9%; and `Cc1cc(C(=O)NCCc2cn3nc(C)sc3n2)c(C)o1`, with -98.6%.
Turning to `COc1ccc(S(=O)(=O)C(F)(F)F)cc1NC(=O)CSC`, the INHIBITION is 63.7%.
Turning to `Cc1ccccc1-c1noc(CN2CCc3cncnc3C2)n1`, the INHIBITION worked out at 8.195%.
Then `O=C(c1cscn1)N1CCn2cnc(COCC3CC3)c2C1`, with -6.23%.
Then `O=C(c1cccc(Cn2ccnc2)c1)N1CCCC(n2ccnc2)C1` (configuration not stated), with 22.3%.
Then `COc1cccc(CN2CCCCCC2c2cccc(C)c2)c1O` (configuration not stated), with 56.1%.
For the compound `O=C1NCCN1C1CCCN(Cc2coc(-c3cccs3)n2)C1` (configuration not stated), the INHIBITION was determined as 33.3%.
Then `Cc1ccccc1CC(C)(C)NC(=O)c1cccc(OCC(N)=O)c1`, with 36.3%.
As to `CC(=O)N1CCCC(c2ccccn2)C1` (configuration not stated), the INHIBITION was 15.9%.
Then `CCN(C(=O)CCOC)C(c1ccc(Cl)cc1)c1ccccn1` (configuration not stated), with 58.8%; and `Cc1cccc(C(=O)NCCCN2CCc3ccccc3C2)c1C`, with 21.5%.
For the compound `CCc1nc(CNc2ccc(F)cc2I)no1`, the INHIBITION turned out to be -58.5%.
Take `CN(C)CCN1Cc2ncn(C)c2C(COCC(=O)N(C)C)C1` (configuration not stated): the INHIBITION is listed as 50%.
Then `CCn1cc(CN2CCC(CN3CCCCC3)CC2)cc1C#N`, with 6.88%; and `CCOCC1CN(c2ccc(C)nn2)Cc2nn(CC)cc21` (configuration not stated), with 63.5%.
Then `Cc1nc(C)c2c(n1)CCN(C(=O)C1(C#N)CC1)CC2`, with 23.1%.
Then `Cc1cc(NC2CCCN(Cc3ccc(F)cc3)C2)n2nc(C)cc2n1` (configuration not stated), with 67.3%.
With `Cc1ccnc(C2(C)CCCN2C(=O)c2cnccn2)n1` (configuration not stated), the INHIBITION is reported as 6.32%.
Then `Cc1cc(CS(=O)(=O)C(C)c2ccc(F)cc2)on1` (configuration not stated), with -41%.
Then `Cc1nn(C)c(C)c1C1CCCN1CC(=O)Nc1cc(C(C)C)no1` (configuration not stated), with -1.14%; and `CCn1c(CC2CCN(C(=O)c3cc(C(C)C)n[nH]3)CC2)n[nH]c1=O`, with 41.5%; and `Cc1cccc(CN2CC3(CCN(S(=O)(=O)C4CC4)CC3)OCC2=O)n1`, with 7.53%.
Then `CN1CCCC(c2cncc(C(=O)NCc3ccccc3Cl)n2)C1` (configuration not stated), with -54.1%.
For `COc1cccc(COCC(=O)N2CCCCCC2)c1`, the INHIBITION came to -51.075%.
`CC(C)[C@H]1CN(Cc2nccn2C)C[C@@H]1NC(=O)COCC(N)=O`: the INHIBITION is 44.9%.
Regarding `CCCC(O)CN1CCC(=O)N(CC2CC2)Cc2cc3c(cc21)OCO3` (configuration not stated), the INHIBITION worked out at 10.9%.
Then `O=C(c1ccco1)N1CCC(n2nc(-c3ccco3)ccc2=O)CC1`, with -8.12%; and `Cc1nc(-c2c(C)noc2C)cc(C2CCN(CC(=O)N(C)C)CC2)n1`, with 13.8%.
Then `COC(=O)CCC(=O)N1CCC2(CN(Cc3ccccc3)C2)C1`, with 5.56%; and `CCn1ncc2c1CN(C(=O)c1cc(C)oc1C)CC2COC` (configuration not stated), with -12.1%; and `Cc1cnn(C2CN(CC(=O)NCC(C)C)C2)c1`, with 16.9%.
Then `COc1ccc(CCc2nnc(NC(=O)C3CC34CCC4)s2)cc1OC` (configuration not stated), with 4.32%; and `COc1cc2c(cc1CNC(=O)C(C)n1ccnc1C(C)C)OCCO2` (configuration not stated), with 42.3%; and `Cc1cccc2c1cnn2CCC(=O)NCc1csc(C2CC2)n1`, with 23.6%.
For the compound `CN(Cc1cnccn1)C(=O)[C@@]12CNC[C@@H]1CN(Cc1ccccc1)C2`, the INHIBITION was found to be -22.3%.
For the compound `CN1CCC(N(C)C(=O)c2cnn(-c3cc(F)ccc3F)c2N)CC1`, the INHIBITION is listed as 39.2%.
Then `CN(C)c1cc(C2CCCN(C(=O)c3ccc(=O)[nH]n3)C2)ccn1` (configuration not stated), with 34.1%; and `C[C@@H]1CN(c2nc3c(cc2C(N)=O)CCC3)C[C@]1(C)O`, with -13.8%; and `O=C([C@@H](O)Cc1ccccc1)N1CCCn2cncc2C1`, with 18.6%.
Then `CN(Cc1ccc(F)cc1)C(=O)NCc1nnc2n1CCC2`, with -21.8%; and `O=C(CCc1ccc(Br)cc1)NCCc1nnc[nH]1`, with -7.12%.
Consider `CNC(=O)Cc1ccc(NC(=O)NCc2ncc(C)s2)cc1`, for which the INHIBITION came out at 64%.
Take `O=S(=O)(NC1CCC12CCN(CC1CCOCC1)CC2)c1ccccc1` (configuration not stated): the INHIBITION is 36.4%.
Take `CN(C)CCNC(=O)C1Cc2nc(-c3ccsc3)sc2N1CC1CC1` (configuration not stated): the INHIBITION turned out to be -16.2%.
Then `N[C@@H]1c2ccccc2C2(CCN(C(=O)c3cncc(Cl)c3)CC2)[C@H]1O`, with 8.5%.
On to `O=C(Nc1cccnc1N1CCSCC1)c1ccc2c(c1)CCO2`, for which the INHIBITION is 39.6%.
Turning to `O=C(N[C@@H]1CC[C@@H](N2CCOCC2)[C@@H]1O)c1cnn2cccnc12`, the INHIBITION is on record as 38.8%.
Then `CCNC(=O)CN(CC)C(=O)c1csc(Cc2ccccc2F)n1`, with 32%; and `Cc1nc(N2CCC3(CCOC3)C2)c2cc[nH]c2n1` (configuration not stated), with 71.1%.
Then `CCC(C)N1Cc2c(C(=O)N3CCOCC3)nn(C)c2C1` (configuration not stated), with 19.5%; and `CCc1cnc(N2C[C@H]3CCCC(N(C)Cc4ccccn4)[C@H]3C2)nc1` (some centres not stated), with 33.1%; and `Cc1cccc(-n2ncc3c2CCCC3NCc2cnn(C)c2C)c1C` (configuration not stated), with 33.4%.
Then `COCCN(CCN(C)C)C(=O)NC1CCc2ccccc2C1` (configuration not stated), with -65.3%.
Consider `CCc1noc(C(C)N(C)CC(=O)Nc2ccc(Br)cc2C)n1` (configuration not stated), for which the INHIBITION is reported as 74%.
Then `COC(=O)COc1ccc(-c2noc(C3CCCO3)n2)cc1` (configuration not stated), with 8.59%; and `CN(Cc1nc2ccsc2c(=O)[nH]1)CC1CCCCC1`, with -21.8%.
In the case of `Cc1nn(C)cc1S(=O)(=O)N[C@@H]1CCC[C@@H](n2ccnc2)[C@@H]1O`, the INHIBITION is reported as 7.19%.
Then `Cc1nc(CCNC(=O)c2cc(C(C)C)nn2C)sc1C`, with 81%; and `CN(C)Cc1cc(C2CCCCN2S(=O)(=O)c2cccc(Cl)c2)nn1C` (configuration not stated), with 37.8%.
Take `CNC(=O)[C@@]12CCO[C@@H]1CCN(Cc1cccc(C)c1)C2`: the INHIBITION was 38.1%.
Then `CCC(CNC(=O)c1ccc(Br)o1)N1CCc2ccccc2C1` (configuration not stated), with 16.8%.
Then `CCn1nc(C)c2nc(C(C)C)nc(N3CCCC3)c21`, with 15.4%; and `NCc1ccnc(Oc2ccc(F)cc2)c1`, with 82.9%; and `COc1ccc(NC(=O)c2ccco2)c(N2CCN(C(C)=O)CC2)n1`, with 44%.
Then `O=C(c1cc(Br)ccc1Cl)N1CCN(Cc2ccco2)CC1`, with 36.9%.
